In paper PMC7819943, “Rice protein-binding microarrays: a tool to detect cis-acting elements near promoter regions in rice”:
In all, about 68,000 sequences were measured (“fluorescence intensity (a.u.)”: median about 9,100, highest 2% from about 16,000 on). The sample as a whole holds a higher share of the highest values than the screen did.

The sequences below were run against OsWRKY34 (Oryza sativa, UniProt Q0JBA9 1-250) (assay: protein-binding microarray (RPBM); PBS, 2% BSA, 51.3 ng/ul salmon testes DNA, 50 uM zinc acetate, 200 nM TF, 25 C, 1 h; high values mean tight binding). Conditions: protein: recombinant; tags: N-terminal polyhistidine and DsRed monomer fusion (pET32a); label: CyDye5-dUTP incorporated in the synthesized complementary strand; 3' TTTTT single-stranded linker to array surface; dsDNA, one strand shown.
OsWRKY34, sequence (Q0JBA9 entry or part of it): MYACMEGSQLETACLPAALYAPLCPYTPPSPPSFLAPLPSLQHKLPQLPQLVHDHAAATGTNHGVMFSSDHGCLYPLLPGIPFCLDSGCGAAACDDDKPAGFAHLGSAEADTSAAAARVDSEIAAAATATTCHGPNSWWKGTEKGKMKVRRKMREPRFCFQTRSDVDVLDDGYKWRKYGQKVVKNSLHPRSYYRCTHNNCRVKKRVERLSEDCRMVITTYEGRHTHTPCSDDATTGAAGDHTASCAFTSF
In short: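 The binding signal is fluorescence intensity per array feature (arbitrary units). Readings came from an Axon 4000B scanner after a washed, 2% BSA-blocked, double-stranded custom Agilent array had been incubated for 1 h at 25 °C with 200 nM protein and 50 µM zinc acetate. The protein was a Ni–NTA-purified transcription factor fused N-terminally to polyhistidine and DsRed, expressed in E. coli BL21-CodonPlus.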

Row | Sequence | binding signal
1 | CGCACTGGCGGGGCTTGGAGCTGGGGTTTCTAGGGTTTGGCGGAGTCACCTAGTGCAG | 8980 fluorescence intensity (a.u.)
2 | TATATTGCTCTTAATTTATTTGTGTTACTTTTTATGTGTTCGGAGTCACCTAGTGCAG | 8330 fluorescence intensity (a.u.)
3 | TTAATAGATGACGCCGTTGATTTTTTCTCACATGTTTGACCGGAGTCACCTAGTGCAG | 11600 fluorescence intensity (a.u.)
4 | TATTTTTAAAAAAGTCAACGGCGTCTTGTGGGATGGAGGGCGGAGTCACCTAGTGCAG | 21300 fluorescence intensity (a.u.)
5 | CATATTATAAGTCGTTTTGACTTTTTTTTCTTAGTCAATCCGGAGTCACCTAGTGCAG | 12100 fluorescence intensity (a.u.)
6 | GGCATCCTACACTCTAGCTAGCCCACAGTCCGCTGCCGGCCGGAGTCACCTAGTGCAG | 8790 fluorescence intensity (a.u.)
7 | GGAGGGGTTGGAAAAATTCGGTGTTCGTGGCCGCCTTCACCGGAGTCACCTAGTGCAG | 13400 fluorescence intensity (a.u.)
8 | GCCGACTCTTACTCCTCCGCCCACTCACCACGCGCGCTGCCGGAGTCACCTAGTGCAG | 11000 fluorescence intensity (a.u.)
9 | AGGTGGAGGTGGAGGTGGAGGAGGGCGGCGGGTGGCGATGCGGAGTCACCTAGTGCAG | 16500 fluorescence intensity (a.u.)
10 | TAGTTTCTTGTTTTCAGTTTTTTTTTCTTGTCATTTTTTTCGGAGTCACCTAGTGCAG | 19500 fluorescence intensity (a.u.)
11 | GACACCGTTAACTTTTTAGCATATGTTTGACCGTTCGTCTCGGAGTCACCTAGTGCAG | 10600 fluorescence intensity (a.u.)
12 | TATACTTGTTGGCTGCTGCTTTGTGTGTGGTGTGTTGTTTCGGAGTCACCTAGTGCAG | 10400 fluorescence intensity (a.u.)
13 | CGGGCGGCGGGTGCGGACTGCGGAGGAGGCTGGCGGGGCACGGAGTCACCTAGTGCAG | 8630 fluorescence intensity (a.u.)
14 | ATTAGTTTTTTTTTCTATATTTAATACTCCATGCATATGTCGGAGTCACCTAGTGCAG | 9200 fluorescence intensity (a.u.)
15 | GAGGAGGAGGAGGAGGAGGAGGAGGATGCGGGTGGTGGTGCGGAGTCACCTAGTGCAG | 10500 fluorescence intensity (a.u.)
16 | GACTTTTTATCCAACGTTTGACCATTCGTCTTATTCAAAACGGAGTCACCTAGTGCAG | 10300 fluorescence intensity (a.u.)
17 | ACCACGGCAAGCCCCTCGCCGAGTCTCTCATCATCGTCGACGGAGTCACCTAGTGCAG | 8830 fluorescence intensity (a.u.)
18 | GACGCCGTTGATTTTTTCTCACATGTTTGACCATTCGTCTCGGAGTCACCTAGTGCAG | 18000 fluorescence intensity (a.u.)
19 | GTCGGGCGGGAGCGGTGCAGGGTGGAGGAGGTGGGCGGGGCGGAGTCACCTAGTGCAG | 22900 fluorescence intensity (a.u.)
20 | AATATTCGACGCCGTTCACTTTTTTAAATATGTTTGACCACGGAGTCACCTAGTGCAG | 9820 fluorescence intensity (a.u.)
21 | GTGGCTGCGTGTGGTGGCGTTGCACGGCTCGGGTGGGCTCCGGAGTCACCTAGTGCAG | 8660 fluorescence intensity (a.u.)
22 | CCTCGCTCCGTCGCTCACAACCCGTCTCCTGCTCGATCCGCGGAGTCACCTAGTGCAG | 9140 fluorescence intensity (a.u.)
23 | ATATTTTAATGAATGACACTGTTGACTTTTTGACAAACGTCGGAGTCACCTAGTGCAG | 13300 fluorescence intensity (a.u.)
24 | TCCAACTTGGGGAGGGAGGGCCGTTTCAGCTCGGGCTTTTCGGAGTCACCTAGTGCAG | 17200 fluorescence intensity (a.u.)

Row | Sequence | binding signal
25 | CTATTGGCTCATACCTTTTTTCAGTGGCTGGGTGTAGGTTCGGAGTCACCTAGTGCAG | 8840 fluorescence intensity (a.u.)
26 | CAGTGTCCGTTTTCTCCGACAAACTCGGCGTGGCCACAGTCGGAGTCACCTAGTGCAG | 9840 fluorescence intensity (a.u.)
27 | GCGGGCGGCAGCGCGGTGGGGCGGTGGCGGTGGTGGCGGCCGGAGTCACCTAGTGCAG | 9980 fluorescence intensity (a.u.)
28 | CAGTTCTTCGTTCTTGTCTTTACTCTCATGATTTTCTCTTCGGAGTCACCTAGTGCAG | 10900 fluorescence intensity (a.u.)
29 | TAATATTAATAAATAAAAAACCAGCGGTCGAACCGTTGACCGGAGTCACCTAGTGCAG | 13000 fluorescence intensity (a.u.)
30 | ATTCATTACACCATGTTTCTTTCTTTCTTTCGAGGACCCTCGGAGTCACCTAGTGCAG | 8370 fluorescence intensity (a.u.)
31 | CCATCCCGCCGCCACCGCCGCCGCCGCCGCCTCATCCTCCCGGAGTCACCTAGTGCAG | 9300 fluorescence intensity (a.u.)
32 | ACCTTCGGTGTACTTTTTCCTTAGTCTGCCGGCTTATTTACGGAGTCACCTAGTGCAG | 9490 fluorescence intensity (a.u.)
33 | CGTTCCACCGCCGCGCCTCTTCCCCGCCCCGATCGGCTGCCGGAGTCACCTAGTGCAG | 8810 fluorescence intensity (a.u.)
34 | TCCGTATTTTAATGTATGACGCCGTTGACTTTTTATCCAACGGAGTCACCTAGTGCAG | 21400 fluorescence intensity (a.u.)
35 | GCTACATCAGCGGCGGAGGTGGAGGTGGAGGGGTAAGGTGCGGAGTCACCTAGTGCAG | 11600 fluorescence intensity (a.u.)
36 | TCCTATCCCTACGAGCACTTCCGAAATATTGGACTGACATCGGAGTCACCTAGTGCAG | 8370 fluorescence intensity (a.u.)
37 | AGACTATCATCTTGAGCTTATTCTTCCATTTGCTCCATCTCGGAGTCACCTAGTGCAG | 8950 fluorescence intensity (a.u.)
38 | ATTTTGGGACAGAGGTAGCAGTGAACTACACGTACCTTGTCGGAGTCACCTAGTGCAG | 21500 fluorescence intensity (a.u.)
39 | TGTGTGTGTATATATATGTAGCCTGTTCGCACATCATCTTCGGAGTCACCTAGTGCAG | 13600 fluorescence intensity (a.u.)
40 | CTTCTGTCACGTACGCCCGTCCCTCATATGGCCAATCGCGCGGAGTCACCTAGTGCAG | 13400 fluorescence intensity (a.u.)
41 | GGACCCACCTGCCGAACCAGCACGCATCGCGTCTCGCACCCGGAGTCACCTAGTGCAG | 8590 fluorescence intensity (a.u.)
42 | TGCAAGCTCCGCCGTTTGTGTGTAATGGGGTTTCCCAAATCGGAGTCACCTAGTGCAG | 8230 fluorescence intensity (a.u.)
43 | GAGTAGTTCGCTTTGGCAGTATGGCATTTGTACACGCTCACGGAGTCACCTAGTGCAG | 8660 fluorescence intensity (a.u.)
44 | AATATTTCATCAGTTTCTAAATTTTTGACGCCGTTGACTTCGGAGTCACCTAGTGCAG | 10200 fluorescence intensity (a.u.)
45 | TGCAGATTTGGTTTTTCTTTTTTTTCGCACGTTCTCTTTCCGGAGTCACCTAGTGCAG | 15700 fluorescence intensity (a.u.)
46 | CATCCCAATTTTCTGGCCACACTTGCATCCCTCTGCCGCCCGGAGTCACCTAGTGCAG | 10800 fluorescence intensity (a.u.)
47 | ATTCTGTTATGAACTATGTAAACCTTCTCATGTATATTCACGGAGTCACCTAGTGCAG | 8840 fluorescence intensity (a.u.)
